Screening data from PubChem BioAssay.
In the library only some 6.6% were active in any assay of this set; here they are far more common.
KB-3-1 tox: kills parental KB-3-1 adenocarcinoma cells; KB-3-1 viability, CellTiter-Glo ATP luminescence, 72 h; hit rate 1.4% among 400,000; Potency, µM (titrated, usually from 46.1 µM), usual class: cytotoxic; AID 1347075; further: on the % scale 0 is the no-effect control and ±100 the full control effect; nearly all actives have a fitted effect of over 60% in size
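72 h, 37 °C compound treatment of KB-3-1 parental cells; CellTiter-Glo added, 10 min, luminescence read. Data corrected against DMSO-only plates and normalized before curve fitting.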
SW480 rereplic: DNA re-replication induction in SW480 cells; hit rate 1.8% among 340,000; SW480 DNA re-replication, Hoechst DNA content imaging, 48 h; AID 624297; Potency, µM (top dose mostly 46.1 µM), without a hit: top-dose re-replication activation, actives largely listed as activators; further: % of control where 0% means no effect; nearly all actives have a fitted effect of over 55% in size
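First, 250 cells per well were seeded. Next, compound or vehicle (23 nL) was pinned in, plates sat 48 hr at 37 C. Finally Hoechst was added for 40 min before fluorescence scanning.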
KB-V1 MDR tox: KB-V1 MDR subline cytotoxicity | hit rate 3.4% among 400,000 | Potency, µM (series often up to 46.1 µM), usual class: cytotoxic | KB-V1 MDR cells viability, CellTiter-Glo, 72 h; further: on the % scale 0 is the no-effect control and ±100 the full control effect; nearly all actives have a fitted effect of over 60% in size
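Compound-treated KB-V1 multidrug-resistant cells, 72 h, 37 degrees C; viability by CellTiter-Glo. Fitted qHTS curves give the values.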
MCF10A rerep: inducers of DNA re-replication in MCF 10A breast cells. AID 624296. MCF 10A DNA re-replication, Hoechst nuclear intensity, 48 h. Potency, µM (doses to about 46.1 µM), for the others: at the top dose activity, positive = re-replication, most hits filed as activators. hit rate 2.9% among 350,000; further: % of control where 0% means no effect; nearly all actives have a fitted effect of over 50% in size
TSG101-PTAP inh: blocks PTAP/TSG101 interaction to inhibit HIV-1 budding | 340,000 tested, under 10 active | Potency, µM (titrated, usually from 115 µM), for the others: at the highest dose activity change, negative = inhibition, actives largely listed as inhibitors | Q99816 | Fluorescence polarization, FITC-PTAP peptide / Tsg101 binding; active means well fitted inhibition curve with a large enough effect in the main read-out, with a control signal flat, not every such curve was filed as active; inconclusive means small, poorly fitted or top-dose-only effect, or effect the other way, or a change in a side signal; inactive means no such curve, though single readings can be large or run the other way; further: % of control where 0% means no effect
Target sequence (Q99816 whole entry, looked up): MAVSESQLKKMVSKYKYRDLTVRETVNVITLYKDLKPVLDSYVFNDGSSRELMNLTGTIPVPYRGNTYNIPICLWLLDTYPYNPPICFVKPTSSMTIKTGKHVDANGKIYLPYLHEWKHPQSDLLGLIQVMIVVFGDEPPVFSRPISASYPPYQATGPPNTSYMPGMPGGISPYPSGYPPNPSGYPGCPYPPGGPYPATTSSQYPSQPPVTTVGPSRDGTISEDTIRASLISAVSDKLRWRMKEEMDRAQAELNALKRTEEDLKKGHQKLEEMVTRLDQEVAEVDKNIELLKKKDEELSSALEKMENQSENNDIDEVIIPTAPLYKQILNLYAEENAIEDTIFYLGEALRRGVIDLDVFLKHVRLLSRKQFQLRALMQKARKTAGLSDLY
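Tsg101 binding domain (10 uM final) was mixed with compound and a FITC-labeled PTAP peptide (50 nM final) in HEPES pH 7.5 buffer with NaCl, Tween 20, EDTA and TCEP; fluorescence polarization was read after 20 min at r.t.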
RGS4 inhibitor: inhibitors of human regulator of G protein signaling 4; Transcreener GDP fluorescence polarization, RGS4-accelerated GTP hydrolysis; hit rate 0.039% among 390,000; Potency, µM (titrated, usually from 114 µM), without a hit: at the top dose activity change, negative = inhibition, hits mostly inhibitors; further: on the % scale 0 is the no-effect control and ±100 the full control effect; nearly all actives have a fitted effect of over 75% in size
Target sequence (P49798 whole entry, looked up): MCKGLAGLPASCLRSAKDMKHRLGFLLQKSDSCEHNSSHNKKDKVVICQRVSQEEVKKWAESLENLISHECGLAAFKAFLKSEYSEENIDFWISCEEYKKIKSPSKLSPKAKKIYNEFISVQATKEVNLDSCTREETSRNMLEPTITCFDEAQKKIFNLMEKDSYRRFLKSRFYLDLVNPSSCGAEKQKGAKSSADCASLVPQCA
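MLSMR compounds (23 nl, pin-transferred) preincubated 10 min at room temperature with a 500nM (2x) first reagent, then RGS4 at 900nM (2x) plus Transcreener GDP mix added; fluorescence polarization (620/688 nm) read before and after 90 min at 30 °C.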
* hit, by the source's call; i = inactive; ? = inconclusive; . = not tested or not shown; ! = not active in a repeat; [ ] = another dose, or the depositor's remark. Unless noted, the call rests on the fitted dose curve; in most records, active means well fitted curve in the direction sought with a large enough effect; inconclusive means small, poorly fitted or top-dose-only effect, or another doubt; inactive means no such curve, though single readings can be large; an effect the other way counts as inactive or inconclusive. Potency means the concentration at half of the fitted maximal effect.

SMILES	KB-3-1 tox	SW480 rereplic	KB-V1 MDR tox	MCF10A rerep	TSG101-PTAP inh	RGS4 inhibitor
OCCOCCOCCO	.	6%	.	-2%	.	.
CCn1c(CN2CCOCC2)nc2cc(NC(=O)c3ccc([N+](=O)[O-])cc3)ccc21	16µM*	.	?	.	.	12%
O=C(Oc1ccccc1Cl)c1ccccc1	.	15%	.	16µM*	2%	-17%
Cc1[nH]c2ccc(-c3nnc(SCC(=O)c4ccc(F)cc4)o3)cc2c1C	i	7%	i	-14%	-8%	1%
COc1ccc(Nc2nc3cc(C)ccc3cc2C#N)c(OC)c1	2.1µM*	?	i	?	-11%	25%
O=C(NCc1ccccc1Cl)c1ccc2c(c1)ncn2-c1cccc(F)c1	i	.	i	.	.	13%
COc1ccc(CN2CCN(Cc3ccc(C)cc3)CC2)c(OC)c1	i	0%	i	?	-2%	-14%
Cc1noc2ncnc(NCCc3ccccc3)c12	?	.	i	.	.	-11%
Cc1ccc2onc(CC(=O)Nc3ccc(C(C)C)cc3)c2c1	i	.	i	.	.	-29%
CC(C)c1ccc(-c2noc(C3CCCN(C(=O)c4ccc(F)cc4F)C3)n2)cc1 (centres undefined)	?	?	?	12µM*	-1%	26%
CNc1ccc(Br)cc(C(=O)/C=C/c2cccc(Cl)c2Cl)c1=O	16µM*	4%	?	16µM*	-2%	?
CCn1c(SCc2cc(=O)[nH]c3ccccc23)nc2c1c(=O)n(C)c(=O)n2C	i	-13%	16µM*	4%	-9%	3%
Cc1ccc(S(=O)(=O)N(C)C[C@@H]2Oc3ccc(NC(=O)CCC(F)(F)F)cc3CC(=O)N([C@@H](C)CO)C[C@@H]2C)cc1	?	3.7µM*	i	3.7µM*	-2%	-14%
COc1cccc2c1cc1c(=O)n(CC(=O)N3CCN(c4cccc(C(F)(F)F)c4)CC3)nc(C)n12	.	.	.	.	.	30%
CCOc1ccc(Cc2c(Cl)nc(SC)nc2N(C)C)cc1	12µM*	?	12µM*	9.2µM*	0%	4%
O=C(NC1CCCc2ccccc21)c1ccccc1 (centres undefined)	i	12%	i	1%	-4%	-3%
Cc1ccc(C2CC2c2n[nH]c(=S)n2-c2cccc(Cl)c2)cc1 (centres undefined)	i	-5%	i	23µM*	-5%	-33%
CCN1CCN(CCNC(=O)c2ccc(/C=C3/Sc4ccccc4N(Cc4cccc(Cl)c4)C3=O)cc2)CC1	?	7%	?	21µM*	0%	-10%
CC1(C(=O)Nc2cccc(-n3cnnn3)c2)Cc2ccccc2C(=O)O1 (centres undefined)	i	12%	12µM*	-1%	-1%	-4%
N#CC(C#N)=Cc1cn(-c2ncc(C(F)(F)F)cc2Cl)c2ccccc12	i	0%	?	?	-1%	-42%
COc1ccccc1NC(=O)C1=C(C)Nc2nc(SCc3ccccc3)nn2C1c1cccs1 (centres undefined)	.	.	.	.	.	13%
Cc1ccsc1C(=O)Nc1ccc2c(c1)OCCO2	?	-1%	21µM*	16%	-3%	20%
CCc1c(C)nc2ncnn2c1NCCc1ccc(OC)c(OC)c1	23µM*	-2%	9.2µM*	-7%	-5%	8%
CCCN(CCC)CCNC(=O)c1cc2c(=O)oc3ccc(C)cc3c2s1	i	.	i	.	.	10%
COc1ccc(/C=N/Nc2cc(C)nc3ccc(Br)cc23)cc1	?	16µM*	16µM*	12µM*	-6%	-27%
SMILES	KB-3-1 tox	SW480 rereplic	KB-V1 MDR tox	MCF10A rerep	TSG101-PTAP inh	RGS4 inhibitor
COc1ccc(CCN2C(=O)c3cccc4cccc(c34)C2=O)cc1OC	i	-2%	i	8%	0%	-18%
COc1ccc(OC)c(/C=C/c2ccnc3ccccc23)c1	?	12µM*	5.2µM*	5.2µM*	-2%	-6%
CNC(=O)c1nc(C)n(-c2ccc(Cl)cc2Cl)n1	i	-12%	i	0%	-4%	?
COc1ccc(S(=O)(=O)NCCc2csc3nc(-c4ccc(Cl)cc4)nn23)cc1C	.	.	.	.	.	-20%
Cc1c(Cc2ccccc2)sc(NC(=O)/C=C/c2cccc3ccccc23)c1C(N)=O	9.2µM*	?	?	2.3µM*	-2%	?
Cc1ccc(Cn2ccc(NC(=O)c3noc4c3CCCCC4)n2)cc1	?	5%	5.2µM*	18%	-1%	-26%
Cc1ccc(F)c(C2C3C=CCC(C)C3C(=O)N2Cc2ccccc2)c1 (centres undefined)	.	.	.	.	.	-5%
COc1ccc(CCNC(=O)CSCc2ccc(C)cc2)cc1OC	i	-5%	21µM*	-6%	0%	2%
